Data on 3 compounds can be found in PubChem BioAssay AID602364 (National Center for Advancing Translational Sciences (NCATS), 2012).

Results filed as inconclusive are left out. Active and inactive are the calls of the source. The call rests on the fitted dose curve; in most records, active means well fitted inhibition curve with a large enough effect; inconclusive means small, poorly fitted or top-dose-only effect; inactive means flat fitted curve, though single readings scatter.

Sequence of Luciferin 4-monooxygenase (Photinus pyralis) (P08659 whole entry, looked up): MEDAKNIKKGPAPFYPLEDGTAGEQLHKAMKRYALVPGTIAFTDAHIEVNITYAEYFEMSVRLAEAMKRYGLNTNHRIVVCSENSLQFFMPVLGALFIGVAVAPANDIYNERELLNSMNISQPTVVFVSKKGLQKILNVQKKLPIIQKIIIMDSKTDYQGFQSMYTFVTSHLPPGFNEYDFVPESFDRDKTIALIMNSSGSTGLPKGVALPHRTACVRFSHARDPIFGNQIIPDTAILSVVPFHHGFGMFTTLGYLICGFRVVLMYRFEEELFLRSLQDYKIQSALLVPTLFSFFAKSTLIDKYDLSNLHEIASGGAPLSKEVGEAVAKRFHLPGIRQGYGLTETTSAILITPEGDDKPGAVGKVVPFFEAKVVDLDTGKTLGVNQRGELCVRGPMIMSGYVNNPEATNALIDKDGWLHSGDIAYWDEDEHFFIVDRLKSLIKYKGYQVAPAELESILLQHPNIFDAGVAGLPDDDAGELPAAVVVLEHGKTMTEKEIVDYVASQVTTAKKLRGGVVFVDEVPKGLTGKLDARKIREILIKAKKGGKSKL

The target of this assay is Luciferin 4-monooxygenase (Photinus pyralis) (UniProt P08659). Nature of the assay: FLuc inhibitory activity for the follow-up compounds in a biochemical assay with 1mM ATP. As to conditions: purified P. pyralis luciferase, luminescence; series mostly up to 57.5 µM. In outline:
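qHTS, 12 concentrations from ~60uM down to 0.3nM, against 10nM firefly luciferase; substrates at 1mM ATP and 10uM D-luciferin, in 50mM Tris acetate pH 7.5, 10mM Mg acetate; light output imaged.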
For `O=C(O)c1cccc(NC(=O)c2ccc(S(=O)(=O)c3ccccc3)cc2)c1`, the Potency is 11.6 µM (active).
Then `O=C(Nc1ccccc1C(=O)O)c1cccc(S(=O)(=O)Nc2ccc(Br)cc2)c1`, with “inactive”.
`COc1ccc(C(=O)Nc2cccc(C(=O)O)c2)cc1S(=O)(=O)N1CCCC1`: the Potency is 14.6 µM (active).
